Experimental findings from PubChem BioAssay (NCI) are described below.

Structures are written as SMILES. The panel holds about 83,000 compounds, 20% with a hit somewhere; the sample as a whole holds those more often.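 96-well plates, one dose, 48 hours. Percent growth reported; active if below 10.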 A number with no mark means an inactive call. The source made the active and inactive calls.

The first test concerns CCRF-CEM leukemia. Description: NCI-60 one-dose screen, 48 h (100 = growth as untreated, 0 = no growth, -100 = all killed). Particulars: 10 µM unless noted.
Regarding `O=C1Nc2ccc(Br)cc2C1=N/C=c1\[nH]c(=O)/c(=C/c2ccc(Cl)cc2)s1`, the growth was 87.9%. On the same count and under the same terms, under `Nc1c(C(=O)Nc2cccc(C(F)(F)F)c2)sc2nc3c(cc12)CCCCC3` stands 61.9%; under `COc1cc(/C=C2\C=C(c3ccc(F)cc3)N(Cc3ccccc3)C2=O)cc(OC)c1OC`, 62%. Still for that read-out and setting: the same measure for `Clc1nc(Cl)c2ncn(C/C=C/Cn3cnc4c(Cl)nc(Cl)nc43)c2n1`: 18.2%; for `NC(C(=O)O)C(O)c1ccc(OCc2ccccc2)c(OCc2ccccc2)c1` (stereo not drawn): 94.6%; for `Nc1c(C(=O)Nc2ccccc2)sc2nc3c(cc12)CCC3`: 89.7%. Still for that read-out and setting: the same measure for `COc1ccc(/C=C/c2cc(N3CCOCC3)c3cc(F)c(F)cc3n2)cc1OC`: 12.3%; for `O=[N+]([O-])c1cccc(-c2cc(-c3cc(Br)ccc3O)[nH]n2)c1`: 8.04% (active). On to `COC1=CC(c2ccc[nH]2)=N/C1=C\c1[nH]c(C)c(C(=O)CCC(=O)Oc2ccc3c(c2)CCC2C3CC[C@]3(C)[C@@H](O)CC[C@@H]23)c1C` (stereo partly drawn), for which the growth is 0.176% (active).

Turning to `COc1ccc(C2=NN(c3ccc(S(N)(=O)=O)cc3)C(c3cn(-c4ccccc4)nc3-c3ccc(Cl)cc3)C2)cc1` (stereo not drawn), the growth was 73.3%. Same read-out and setting: under `COc1cc(CCn2nnc3c(NCCCCO)ncnc32)cc(OC)c1` stands 95%.

In the case of `Clc1ccc(-c2nc(-c3ccco3)cn3ccnc23)cc1`, the growth was 78.4%. Still for that read-out and setting: the same measure for `O=C(c1ccncc1)N1N=C(c2ccc(Cl)cc2)CC1c1c[nH]c2ccccc12` (stereo not drawn): 56.7%; for `COc1ccc(-c2cn[nH]c2-c2cc(OC)c3c(c2)OCCO3)cc1`: 17.4%; for `O=S(=O)(c1ccccc1)n1ccc(-c2ccc3c(c2)CCO3)n1`: 76.7%. The same measure, in the same setting: the same measure for `COC1=CC(c2ccc[nH]2)=N/C1=C\c1[nH]c(C)c(C(=O)CCCCC(=O)NCc2ccccc2)c1C`: 39.2%; for `Nc1c(C(=O)Nc2cccc([N+](=O)[O-])c2)sc2nc3c(cc12)C(O)CCC3` (stereo not drawn): 37.2%; for `COc1cccc(NC(=O)c2sc3nc4c(cc3c2N)CCCC4)c1`: 13.6%. The same measure, in the same setting: under `O=C(Nc1cccc(C(F)(F)F)c1)Nc1ccc(OCc2nnc(-c3ccccc3)o2)c(F)c1` stands 8.15% (active); under `CC(=O)Nc1nc(C(=O)N2N=C(C)/C(=C/c3ccc(Cl)cc3)C2=O)cs1`, 99.6%.

With `COc1cc(C(=O)OCCCCCCCCCCC[P+](c2ccccc2)(c2ccccc2)c2ccccc2)ccc1O`, the growth is -32.3% (active).

For the compound `O=C(NCCCN1CCN(CCCNC(=O)C2CCCCC2)CC1)C1CCCCC1`, the growth is 91.9%.

With `COc1cc2c(cc1OC)C1(C)N(CC2)C(=O)OC1(C)C` (stereo not drawn), the growth is 106%. For the compound `CCCCCc1c(C)[nH]c(/C=c2\[nH]/c(=C3/C=c4ccccc4=N3)cc2OC)c1C`, the growth is -19% (active). Regarding `COc1cc(-c2n[nH]nc2-c2ccc3c(c2)OCCO3)cc(OC)c1OC`, the growth was 5.78% (active).

Another test relates to MOLT-4 leukemia. Described as above. Particulars: 10 µM unless noted.
With `Clc1ccc([I+]c2ccc(Cl)cc2Cl)c(Cl)c1`, the growth is -6.5% (active). Same read-out and setting: the same measure for `Cc1ccc(C2=NN(c3ccc(S(N)(=O)=O)cc3)C(c3cn(-c4ccccc4)nc3-c3ccccc3)C2)cc1` (stereo not drawn): 18.7%. Still for that read-out and setting: the same measure for `N#CC1=C(N)OC2=C(C(=O)CCC2)C1c1ccco1` (stereo not drawn): 97.9%; for `COC1=CC(c2ccc[nH]2)=N/C1=C\c1[nH]c(C)c(C(=O)CCCCC(=O)Oc2ccc3c(c2)CCC2C3CC[C@]3(C)[C@@H](O)CC[C@@H]23)c1C` (stereo partly drawn): 22.8%; for `COc1ccc(NC(=O)CSc2nc3ccccc3c(=O)n2Cc2cc(OC)c(OC)c(OC)c2)cc1`: 68.8%.

For `Nc1c(C(=O)Nc2c(Cl)cccc2Cl)sc2nc3c(cc12)CCCCC3`, the growth is 54.4%.

Consider `O=C(CN1CCN(c2cc3c(cc2F)c(=O)c(C(=O)O)cn3C2CC2)CC1)Nc1ccc(C(=O)/C=C/c2ccccc2)cc1`, for which the growth is 19%. As for `COc1cc(/C=C/C(=O)c2ccc(NC(=O)CN3CCN(c4cc5c(cc4F)c(=O)c(C(=O)O)cn5C4CC4)CC3)cc2)cc(OC)c1OC`, the growth was -1.1% (active). Still for that read-out and setting: under `NC(=O)c1c(NC(=O)c2ccc(OCC3CCCO3)cc2)sc2c1CCCC2` (stereo not drawn) stands 99.3%.

On to `COc1ccc(/C=C/C(=O)OCC(=O)NNC(=O)c2ccccc2)cc1OC`, for which the growth was 70.1%.

Turning to `Cc1sc(N=Nc2ccc(N(C)C)cc2)[n+]([O-])c1C`, the growth was 103%. As for `O=C(/C=C/c1ccccc1)n1c(-c2ccc(Cl)cc2)nc2ccccc21`, the growth is 21.9%.

Regarding `COC(=O)[C@H]1[C@H](OC)[C@@H](OC(=O)/C=C/c2ccncc2)CC2CN3CCc4c([nH]c5cc(OC)ccc45)[C@@H]3C[C@@H]21` (stereo partly drawn), the growth was 78.2%. As to `O=C1Nc2ccc(Br)cc2C1=N/C=c1\[nH]c(=O)/c(=C/c2ccc(Cl)cc2)s1`, the growth is 90.9%. Same read-out and setting: the same measure for `Nc1c(C(=O)Nc2cccc(C(F)(F)F)c2)sc2nc3c(cc12)CCCCC3`: 83%. On the same count and under the same terms, the same measure for `COc1cc(/C=C2\C=C(c3ccc(F)cc3)N(Cc3ccccc3)C2=O)cc(OC)c1OC`: 25.9%; for `Clc1nc(Cl)c2ncn(C/C=C/Cn3cnc4c(Cl)nc(Cl)nc43)c2n1`: 80.8%; for `NC(C(=O)O)C(O)c1ccc(OCc2ccccc2)c(OCc2ccccc2)c1` (stereo not drawn): 98.9%. Same read-out and setting: the same measure for `Nc1c(C(=O)Nc2ccccc2)sc2nc3c(cc12)CCC3`: 90.3%.

On to `COc1ccc(/C=C/c2cc(N3CCOCC3)c3cc(F)c(F)cc3n2)cc1OC`, for which the growth is 9.14% (active).

`O=[N+]([O-])c1cccc(-c2cc(-c3cc(Br)ccc3O)[nH]n2)c1`: the growth is 4.68% (active). Still for that read-out and setting: under `COC1=CC(c2ccc[nH]2)=N/C1=C\c1[nH]c(C)c(C(=O)CCC(=O)Oc2ccc3c(c2)CCC2C3CC[C@]3(C)[C@@H](O)CC[C@@H]23)c1C` (stereo partly drawn) stands -9.7% (active).

As for `COc1ccc(C2=NN(c3ccc(S(N)(=O)=O)cc3)C(c3cn(-c4ccccc4)nc3-c3ccc(Cl)cc3)C2)cc1` (stereo not drawn), the growth is 69.2%. On the same count and under the same terms, the same measure for `COc1cc(CCn2nnc3c(NCCCCO)ncnc32)cc(OC)c1`: 112%; for `Clc1ccc(-c2nc(-c3ccco3)cn3ccnc23)cc1`: 80%. In the case of `O=C(c1ccncc1)N1N=C(c2ccc(Cl)cc2)CC1c1c[nH]c2ccccc12` (stereo not drawn), the growth was 75.1%. The same measure, in the same setting: the same measure for `COc1ccc(-c2cn[nH]c2-c2cc(OC)c3c(c2)OCCO3)cc1`: 12%; for `O=S(=O)(c1ccccc1)n1ccc(-c2ccc3c(c2)CCO3)n1`: 85.6%; for `COC1=CC(c2ccc[nH]2)=N/C1=C\c1[nH]c(C)c(C(=O)CCCCC(=O)NCc2ccccc2)c1C`: 70.1%.

`Nc1c(C(=O)Nc2cccc([N+](=O)[O-])c2)sc2nc3c(cc12)C(O)CCC3` (stereo not drawn): the growth is 42.2%.

Regarding `COc1cccc(NC(=O)c2sc3nc4c(cc3c2N)CCCC4)c1`, the growth is 17.8%. The same measure, in the same setting: under `O=C(Nc1cccc(C(F)(F)F)c1)Nc1ccc(OCc2nnc(-c3ccccc3)o2)c(F)c1` stands 17%; under `CC(=O)Nc1nc(C(=O)N2N=C(C)/C(=C/c3ccc(Cl)cc3)C2=O)cs1`, 91.7%; under `COc1cc(C(=O)OCCCCCCCCCCC[P+](c2ccccc2)(c2ccccc2)c2ccccc2)ccc1O`, -50.9% (active). Still for that read-out and setting: under `O=C(NCCCN1CCN(CCCNC(=O)C2CCCCC2)CC1)C1CCCCC1` stands 94.1%; under `COc1cc2c(cc1OC)C1(C)N(CC2)C(=O)OC1(C)C` (stereo not drawn), -75.3% (active); under `CCCCCc1c(C)[nH]c(/C=c2\[nH]/c(=C3/C=c4ccccc4=N3)cc2OC)c1C`, -23.1% (active). On the same count and under the same terms, the same measure for `COc1cc(-c2n[nH]nc2-c2ccc3c(c2)OCCO3)cc(OC)c1OC`: 5.49% (active).
